# Screening data (PubChem)
# Pf apPOL block: Pf-apPOL inhibitors, biochemical, fluorescence; Plasmodium falciparum apicoplast DNA polymerase (apPOL); inhibition, % at 10 µM; hit rate 0.25% among 210,000; AID 1794808, 2022; Recombinant Pf-apPOL, molecular beacon fluorescence, 1.5 h
# mHTT CaM bind: mutant huntingtin-calmodulin interaction inhibitors – biochemical, AlphaScreen, primary screen; inhibition, % at 15 µM; AlphaScreen His-mHTT/GST-CaM binding, luminescence; P42858; hit rate 3.6% among 190,000; AID 1671202, 2021;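 further: 0% = both proteins with DMSO and 100% = one protein alone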
# Target sequence (P42858 whole entry, looked up, stated change not applied): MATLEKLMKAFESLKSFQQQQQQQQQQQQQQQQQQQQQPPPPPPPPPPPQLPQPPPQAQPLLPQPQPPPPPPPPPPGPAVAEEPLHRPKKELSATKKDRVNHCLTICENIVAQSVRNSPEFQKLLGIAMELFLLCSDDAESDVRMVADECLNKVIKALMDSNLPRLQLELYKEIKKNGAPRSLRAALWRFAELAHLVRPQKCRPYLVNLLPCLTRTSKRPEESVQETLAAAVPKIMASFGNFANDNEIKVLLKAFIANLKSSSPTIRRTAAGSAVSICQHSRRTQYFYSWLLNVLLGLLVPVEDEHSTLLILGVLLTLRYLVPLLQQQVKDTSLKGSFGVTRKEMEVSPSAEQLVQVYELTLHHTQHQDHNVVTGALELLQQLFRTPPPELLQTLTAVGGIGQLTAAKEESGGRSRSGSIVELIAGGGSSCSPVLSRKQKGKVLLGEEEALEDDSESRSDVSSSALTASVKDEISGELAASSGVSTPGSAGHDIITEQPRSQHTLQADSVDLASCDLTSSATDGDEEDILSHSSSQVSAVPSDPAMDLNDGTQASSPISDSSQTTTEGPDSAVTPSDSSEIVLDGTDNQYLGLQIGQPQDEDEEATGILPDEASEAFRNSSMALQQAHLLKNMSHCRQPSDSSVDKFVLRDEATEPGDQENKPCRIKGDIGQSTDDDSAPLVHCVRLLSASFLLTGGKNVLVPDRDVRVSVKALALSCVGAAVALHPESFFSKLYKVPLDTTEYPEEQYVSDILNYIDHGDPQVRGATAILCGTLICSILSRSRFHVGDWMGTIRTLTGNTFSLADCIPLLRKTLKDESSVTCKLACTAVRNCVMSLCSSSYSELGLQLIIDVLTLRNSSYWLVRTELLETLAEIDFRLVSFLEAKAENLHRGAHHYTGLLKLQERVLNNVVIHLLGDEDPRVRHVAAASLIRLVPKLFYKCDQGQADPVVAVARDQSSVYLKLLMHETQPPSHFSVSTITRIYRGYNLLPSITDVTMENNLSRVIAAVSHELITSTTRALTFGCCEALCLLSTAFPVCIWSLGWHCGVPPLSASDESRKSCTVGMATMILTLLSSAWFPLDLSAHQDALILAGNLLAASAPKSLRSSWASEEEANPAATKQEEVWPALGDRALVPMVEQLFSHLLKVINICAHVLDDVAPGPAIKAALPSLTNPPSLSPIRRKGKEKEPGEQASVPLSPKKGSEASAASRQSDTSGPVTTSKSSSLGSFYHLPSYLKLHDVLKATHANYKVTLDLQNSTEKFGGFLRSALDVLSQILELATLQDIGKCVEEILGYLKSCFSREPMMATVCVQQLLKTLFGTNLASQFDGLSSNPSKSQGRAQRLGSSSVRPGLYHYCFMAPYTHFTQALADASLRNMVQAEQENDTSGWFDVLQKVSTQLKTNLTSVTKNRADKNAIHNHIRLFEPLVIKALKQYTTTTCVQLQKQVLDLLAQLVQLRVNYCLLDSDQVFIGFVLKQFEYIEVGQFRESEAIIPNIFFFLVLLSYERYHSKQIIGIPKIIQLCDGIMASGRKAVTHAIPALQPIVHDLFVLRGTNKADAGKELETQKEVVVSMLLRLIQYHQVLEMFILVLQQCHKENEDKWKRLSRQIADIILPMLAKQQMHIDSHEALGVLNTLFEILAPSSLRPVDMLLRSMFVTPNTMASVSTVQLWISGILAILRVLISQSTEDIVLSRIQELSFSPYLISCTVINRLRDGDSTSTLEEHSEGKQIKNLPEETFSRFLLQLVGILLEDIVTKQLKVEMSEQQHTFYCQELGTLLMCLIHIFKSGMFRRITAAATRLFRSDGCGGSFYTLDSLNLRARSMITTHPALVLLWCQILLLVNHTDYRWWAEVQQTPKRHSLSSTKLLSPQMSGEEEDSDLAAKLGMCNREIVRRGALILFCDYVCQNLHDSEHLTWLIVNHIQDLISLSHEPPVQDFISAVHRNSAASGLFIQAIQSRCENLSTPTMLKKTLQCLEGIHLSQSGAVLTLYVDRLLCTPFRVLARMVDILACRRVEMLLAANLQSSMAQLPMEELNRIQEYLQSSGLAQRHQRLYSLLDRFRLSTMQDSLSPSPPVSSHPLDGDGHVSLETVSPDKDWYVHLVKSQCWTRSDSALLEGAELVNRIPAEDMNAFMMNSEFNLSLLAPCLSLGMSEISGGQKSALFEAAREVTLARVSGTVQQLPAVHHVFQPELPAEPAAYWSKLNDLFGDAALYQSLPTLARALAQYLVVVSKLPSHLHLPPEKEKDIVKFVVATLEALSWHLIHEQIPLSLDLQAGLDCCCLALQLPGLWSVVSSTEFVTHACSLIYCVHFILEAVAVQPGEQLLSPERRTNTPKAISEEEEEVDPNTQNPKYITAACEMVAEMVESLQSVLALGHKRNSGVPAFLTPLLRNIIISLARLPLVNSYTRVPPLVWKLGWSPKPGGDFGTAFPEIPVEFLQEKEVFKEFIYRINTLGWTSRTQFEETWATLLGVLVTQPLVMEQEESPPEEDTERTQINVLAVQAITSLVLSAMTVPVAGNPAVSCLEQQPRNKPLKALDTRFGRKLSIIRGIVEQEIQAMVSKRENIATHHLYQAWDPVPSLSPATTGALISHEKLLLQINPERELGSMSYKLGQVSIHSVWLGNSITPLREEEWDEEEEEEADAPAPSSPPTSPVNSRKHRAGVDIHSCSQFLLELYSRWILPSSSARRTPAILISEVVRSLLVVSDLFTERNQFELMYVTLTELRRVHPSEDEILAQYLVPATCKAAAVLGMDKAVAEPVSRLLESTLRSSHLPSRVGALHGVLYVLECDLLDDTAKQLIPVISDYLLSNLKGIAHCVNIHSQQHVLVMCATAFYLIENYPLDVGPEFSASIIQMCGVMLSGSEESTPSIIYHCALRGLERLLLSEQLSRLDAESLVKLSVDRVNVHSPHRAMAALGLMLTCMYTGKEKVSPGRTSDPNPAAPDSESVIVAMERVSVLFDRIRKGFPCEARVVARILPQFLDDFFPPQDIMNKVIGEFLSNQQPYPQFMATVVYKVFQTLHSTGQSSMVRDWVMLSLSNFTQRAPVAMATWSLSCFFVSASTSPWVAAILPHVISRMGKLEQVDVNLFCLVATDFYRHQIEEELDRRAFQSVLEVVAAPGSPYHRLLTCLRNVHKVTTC
# Active calls of the source: *; i = inactive; . = no result shown; ! = a repeat was not active. Rows were chosen to be rich in hits. Some 3.6% of all compounds tested hit in one or more screens of this group. No stated cut-off is given here; in the data, active means inhibition above about 50%; inactive means the rest.
SMILES,Pf apPOL block,mHTT CaM bind
O=C1C(Br)=CC(=NS(=O)(=O)c2ccccc2)C=C1Br,-2,100*
COc1cccc(-c2nc(C3CCN(C(=O)c4cc5ccccc5[nH]4)CC3)no2)c1,-22,8
O=C(Cc1ccc(Cl)cc1)Nc1nc2ccc([N+](=O)[O-])cc2s1,-5,3
Cc1cc(C)n(CCNC(=O)c2ccc3nsnc3c2)n1,-2,-13
Cc1ccsc1C(=O)N1CCCN(C2CCN(Cc3ccc(F)cc3)C2=O)CC1 (stereo unspecified),8,64*
COc1ccc2c(c1)/C(=N/OC(=O)c1ccccc1SC)CCC2,1,i
O=C(NCc1csc(C2CCN(S(=O)(=O)c3ccccc3F)CC2)n1)C1CCC1,2,9
Cc1oc(C2CCN(C(=O)c3ccc4c(c3)OCO4)CC2)nc1C(=O)N1CCOCC1,-1,-1
CCOC(=O)c1c(C(C)(C)C)oc2ccc(OCC)cc12,-2,-26
COc1cc(/C=C2/C(=O)N(c3ccc(C(=O)O)cc3)N=C2C)c([N+](=O)[O-])cc1OC,100*,6
CN1CCN(Cc2c(O)ccc3c2OC(=Cc2ccncc2)C3=O)CC1,-2,-3
Cc1cc(=O)n(CC(=O)Nc2nnc(C)s2)cn1,0,-17
Cn1c(=O)n(Cc2ccc(Cl)c(Cl)c2)c2ccccc21,-5,78*
CC(C)(C)C(O)CCNC(=O)CCSc1ccccc1 (stereo unspecified),8,0
CNS(=O)(=O)c1cccnc1Nc1cc(C)cc(C)c1,-3,-18
CCN1C=C(C(=O)OCc2ccccc2Cl)C(C)=NS1(=O)=O,0,-6
CCS(=O)(=O)c1ccc(-c2ccc(NS(=O)(=O)c3ccc(Cl)s3)cc2)nn1,-2,4
COc1cccc2c1NC(c1ccc([N+](=O)[O-])cc1)C1CC=CC21 (stereo unspecified),5,70*
O=C(NCCN1CCN(c2cccc(C(F)(F)F)c2)CC1)C1(n2cccc2)CCCCC1,-5,97*
CCCN1C/C(=C\c2cccc(OC)c2OC)C(=O)/C(=C/c2cccc(OC)c2OC)C1,-2,50*
COc1cccc(OC)c1OCCN1CCOCC1,-8,-5
Fc1ccc(C2Nc3ccccc3C3C=CCC32)cc1 (stereo unspecified),16,87*
Cc1ccc(NS(=O)(=O)c2ccc3c4c(cccc24)C(=O)N3)c(C)c1,-1,-27
CCOc1ccc(N2C(=O)CS/C2=C(\C(Cl)=C(Cl)Cl)[N+](=O)[O-])cc1,-10,57*
COc1ccc(-n2nc3c(c2NC(=O)Cc2ccc(F)cc2)CS(=O)(=O)C3)cc1,-4,1
SMILES,Pf apPOL block,mHTT CaM bind
N#CC1=C(N)Oc2n[nH]c(-c3ccccc3)c2C1c1ccccc1Cl (stereo unspecified),-5,9
COc1ccc(OCC2c3cc(OC)c(OC)cc3CCN2C(=O)c2ccc(C)cc2)cc1 (stereo unspecified),2,77*
COc1ccc(NC(=O)COc2ccc([N+](=O)[O-])cc2)c(OC)c1,-8,-2
CCc1nc(-c2cccnc2N2CCCC(C(=O)NCC(C)C)C2)no1 (stereo unspecified),-5,6
CN(CC(=O)Nc1ccccc1F)S(=O)(=O)c1ccc2[nH]c3c(c2c1)CCCC3,-3,37
CS(=O)(=O)c1ccc(Sc2cccc3cccnc23)c([N+](=O)[O-])c1,1,4
O=C(NCc1cscn1)C1CCN(S(=O)(=O)c2ccc(Cl)s2)CC1,-4,-7
O=C1C(Nc2ccc(O)cc2)=CC(=NS(=O)(=O)c2ccc(Cl)cc2)c2ccccc21,0,98*
O=S(=O)(NCc1ccccc1)c1ccc2[nH]c3c(c2c1)CCCCC3,-4,57*
Cc1cccc(N2CCN(C(=O)C3CCCN(c4cnn(C)c(=O)c4)C3)CC2)c1C (stereo unspecified),-4,34
COCC(=O)Nc1cccc(-c2nc3ncccc3o2)c1,-2,4
CC(O)(Cc1oc2ccc([N+](=O)[O-])cc2c1N1CCOCC1)C1CC2C=CC1C2 (stereo unspecified),1,23
CC(C)N1CCC2(CC1)N=C(c1cc(Cl)ccc1O)CC(c1ccccc1O)N2 (stereo unspecified),5,32
COc1ccc(C2CC(c3ccc(Br)cc3)Nc3ncnn32)c(OC)c1OC (stereo unspecified),0,57*
COC(=O)c1sc2scc(C)c2c1C,64*!,.
Cc1cc(Br)ccc1NC(=O)CSc1ccccc1,-7,-9
CCC1(C)CC(=O)N(c2cc(C(F)(F)F)cc(C(F)(F)F)c2)C(=O)C1,-8,.
Cc1cc(C(=O)O[C@H]2[C@H](Cc3ccccc3)NS(=O)(=O)[C@H]3C[C@@H]4C=C[C@]23O4)ccc1[N+](=O)[O-],-8,17
O=C(Nc1nc2c(s1)CCCC2)c1coc(NC(=O)c2cccs2)n1,-100,28
CCCN(c1nc(C)cc(OC)n1)S(=O)(=O)c1ccccc1Cl,-11,-39
COc1ccc(NC(=O)c2c(NCc3ccccn3)sc3c2CCCC3)c(OC)c1,-18,53*
CCCCNC(=O)CCS(=O)(=O)Cc1ccc(Cl)cc1,-12,-8
CCOC(=O)c1ccc(Oc2coc3c(CN4CCCCC4)c(O)ccc3c2=O)cc1,-4,-1
CCCN=C(NS(=O)(=O)c1cccs1)c1ccccc1,6,2
COc1ccccc1CC(=O)N1CCCC1c1ccc(Cl)cc1 (stereo unspecified),-2,59*
SMILES,Pf apPOL block,mHTT CaM bind
Cc1nnc(N2C(=O)C(O)=C(C(=O)c3cccs3)C2c2ccc(Cl)c(Cl)c2)s1 (stereo unspecified),-4,92*
CCc1c(O)nc(SCC(=O)Nc2ccc(N(CC)CC)cc2C)n(-c2ccccc2)c1=O,2,6
COc1cc(-c2nc3ccccn3c2N=Cc2ccccc2)ccc1O,-6,38
O=C(NCCC1CCN(C(=O)c2ccccc2)CC1)c1ccc(Br)o1,1,49
COc1ccc(C(=O)Nc2nnc(C3CC(=O)N(c4ccc(Cl)cc4)C3)o2)cc1 (stereo unspecified),-6,7
CN(C)c1ccc(C(CNC(=O)c2ccccc2[N+](=O)[O-])N2CCc3ccccc3C2)cc1 (stereo unspecified),-5,66*
Cc1ccc(-c2nc(-c3ccc4nnc(C)n4c3)no2)cc1C,-5,6
O=C(Cc1cccc(F)c1)N1CCCC(c2ccnc(Nc3cccc(F)c3)n2)C1 (stereo unspecified),-2,73*
Cc1cc([N+](=O)[O-])ccc1N=Cc1c(C)[nH]n(-c2ccccc2C)c1=O,7,7
O=S(=O)(c1cccc(C(F)(F)F)c1)N1CCC(CN2CCCCCC2)CC1,-1,98*
CCC1=NN(C(=O)c2cccc(Br)c2)C(O)(C(F)(F)F)C1 (stereo unspecified),1,4
Cc1ccc2c(S(=O)(=O)O)ccc(O)c2n1,0,24
O=c1c(N=Cc2cccc([N+](=O)[O-])c2)cc2[nH]c3ccccc3c2n1-c1ccccc1,4,97*
COc1cccc(C2=NC3(CCN(C)CC3)NC(c3cccc(OC)c3O)C2)c1 (stereo unspecified),-1,25
NC(=O)c1cc2cc(Br)ccc2oc1=Nc1ccc(Br)cc1,1,6
